The panel holds about 83,000 compounds, 20% with a hit somewhere; the sample as a whole holds those more often.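 Negative percent growth values reflect cell death: -40 means 40% of the cells present at the start died, and -100 means all died.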 Values without a mark were called inactive. Activity calls are given as the source filed them. How the source made its calls: active means growth percent below 10; inactive means the rest.
Assays:
Test in all cases: NCI-60 one-dose screen, 48 h (100 = growth as untreated, 0 = no growth, -100 = all killed)
Conditions in all cases: 10 µM unless noted
[1] = tested on: NCI-H23 lung
[2] = tested on: NCI-H226 lung
[3] = tested on: NCI-H322M lung
[4] = tested on: HOP-62 NSCLC
[5] = tested on: NCI-H460 lung
[6] = tested on: HOP-92 NSCLC
[7] = tested on: NCI-H522 lung
[8] = tested on: A549/ATCC NSCLC
[9] = tested on: 786-0 renal
[10] = tested on: COLO 205 colon
[11] = tested on: DU-145 prostate
[12] = tested on: K-562 leukemia
[13] = tested on: MALME-3M melanoma
[14] = tested on: MDA-MB-231 breast
[15] = tested on: RXF 393 renal
[16] = tested on: SF-268 CNS
[17] = tested on: SF-295 CNS
[18] = tested on: SF-539 CNS
[19] = tested on: UACC-257 melanoma
[20] = tested on: M14 melanoma

Structure (SMILES) | growth [1] [%] | growth [2] [%] | growth [3] | growth [4] [%] | growth [5] [%] | growth [6] [%] | growth [7] | growth [8] [%] | growth [9] [%] | growth [10] [%] | growth [11] [%] | growth [12] | growth [13] [%] | growth [14] [%] | growth [15] | growth [16] [%] | growth [17] [%] | growth [18] | growth [19] [%] | growth [20] [%]
Cc1c(-c2ccc(O)cc2)n(Cc2ccc(OCCN3CCCCCC3)cc2)c2ccc(O)cc12 | 77 | 89.7 | 92.3% | 80.6 | 89.3 | 59.3 | 75.5% | 72.5 | 75.7 | 106 | 87 | -6.6% (active) | 69.5 | 82.3 | 49.9% | 74.2 | 99.1 | 61.7% | 81.6 | 63.5
O=C(Nc1ccc(Oc2cccc(Cl)c2)c(Cl)c1)c1cnccn1 | 46.1 | 64.1 | 47.9% | 41 | 15.7 | 62 | 12.5% | 23.9 | 44.6 | 12.3 | 22.7 | 13.2% | 53.4 | 31.7 | -4.58% (active) | 54.3 | 41.2 | -35.2% (active) | 72.4 | 19.8
Fc1cc2c(cc1Cl)N(c1ncnc3ccc(-c4ccc5n[nH]nc5c4)cc13)CC2 | 79.6 | 88.1 | 54.5% | 72.3 | 97.1 | 31.5 | 67.3% | 77.5 | 78.6 | 109 | 67.1 | 88.2% | 88.8 | 72.8 | 78.7% | 69.5 | 91.7 | 78.9% | 96 | 94.8
O=C(CSC(=S)n1cnnc1)NC(=O)c1ccccc1 | 102 | 100 | 103% | 106 | 112 | 101 | 92.4% | 114 | 104 | 119 | 105 | 89.8% | 98.4 | 112 | 120% | 98.6 | 106 | 100% | 113 | 98.1
CC(O)(c1ccccc1)C(c1ccccc1)C1CCCCN1 (stereo not given) | 107 | 102 | 88.5% | 99.3 | 103 | 90.3 | 95.1% | 88.1 | 103 | 103 | 103 | 95.6% | 97.5 | 93.9 | 106% | 99.6 | 99.8 | 96.5% | 96.2 | 92.3
O=C(Cn1cc(CSc2nc3ccccc3o2)nn1)Nc1ccc(F)cc1F | 96 | 86.2 | 104% | 114 | 117 | 114 | 111% | 113 | 119 | 127 | 124 | 107% | 106 | 112 | 103% | 115 | 106 | 106% | 103 | 108
Cn1ccc(=O)c(C(=O)Nc2nsc3ccc([N+](=O)[O-])cc23)c1 | 91.3 | 76.7 | 45.2% | 96.4 | 48.2 | 41.2 | 53.3% | 74.9 | 56.2 | 76.9 | 63.2 | 78.3% | 65.7 | 47.9 | 35.9% | 74.9 | 110 | 77.6% | 89.6 | 46.6
Nc1ncc(-c2ccc3ncnc(Nc4cccc(Cl)c4)c3c2)cn1 | 58.9 | 51.3 | 4.75% (active) | 37.8 | 54.8 | 11.8 | 3.25% (active) | 35.1 | 40.8 | 51.2 | 28.9 | 58.2% | 40.4 | 42.1 | 25.2% | 42 | 44.2 | 54.2% | 65.7 | 60.6
